Test results from the supplement of paper PMC3545927.
This is one part of the list. How many sequences the whole screen found active is unknown.

B1: FS-162 (peptide)
chain: CAGPSRFRKAAGNASASA
B2: FS-1529 (peptide)
chain: CAGWIRSRKAAGNASASA
B3: FS-1201 (peptide)
chain: CAGPQRQKKAAGNASASA
B4: HC1364 (peptide)
chain: CATVSSEANAAGNASASA
B5: FS-574 (peptide)
chain: CAWPHRSRKAAGNASASA
B6: FS-731 (peptide)
chain: CATVSRFRKAAGNASASA
B7: HC124 (peptide)
chain: CAEVVLSTWVAGNASASA
B8: HC1196 (peptide)
chain: CATPLPAPNYAGNASASA
B9: HC1034 (peptide)
chain: CAAPAVQTNWAGNASASA
B10: HC247 (peptide)
chain: CASFSIFLLAAGNASASA
B11: FS-2969 (peptide)
chain: CARKLRGETVAGNASASA
B12: FS-3193 (peptide)
chain: CARKLRSLEQAGNASASA
B13: FS-2483 (peptide)
chain: CARDRRRLEQAGNASASA
B14: FS-3182 (peptide)
chain: CARALRSATQAGNASASA
B15: FS-2998 (peptide)
chain: CARLSRDSLQAGNASASA
B16: FS-2215 (peptide)
chain: CARKLRDVLQAGNASASA

Biological target: furin, P09958
Sequence (P09958 whole entry): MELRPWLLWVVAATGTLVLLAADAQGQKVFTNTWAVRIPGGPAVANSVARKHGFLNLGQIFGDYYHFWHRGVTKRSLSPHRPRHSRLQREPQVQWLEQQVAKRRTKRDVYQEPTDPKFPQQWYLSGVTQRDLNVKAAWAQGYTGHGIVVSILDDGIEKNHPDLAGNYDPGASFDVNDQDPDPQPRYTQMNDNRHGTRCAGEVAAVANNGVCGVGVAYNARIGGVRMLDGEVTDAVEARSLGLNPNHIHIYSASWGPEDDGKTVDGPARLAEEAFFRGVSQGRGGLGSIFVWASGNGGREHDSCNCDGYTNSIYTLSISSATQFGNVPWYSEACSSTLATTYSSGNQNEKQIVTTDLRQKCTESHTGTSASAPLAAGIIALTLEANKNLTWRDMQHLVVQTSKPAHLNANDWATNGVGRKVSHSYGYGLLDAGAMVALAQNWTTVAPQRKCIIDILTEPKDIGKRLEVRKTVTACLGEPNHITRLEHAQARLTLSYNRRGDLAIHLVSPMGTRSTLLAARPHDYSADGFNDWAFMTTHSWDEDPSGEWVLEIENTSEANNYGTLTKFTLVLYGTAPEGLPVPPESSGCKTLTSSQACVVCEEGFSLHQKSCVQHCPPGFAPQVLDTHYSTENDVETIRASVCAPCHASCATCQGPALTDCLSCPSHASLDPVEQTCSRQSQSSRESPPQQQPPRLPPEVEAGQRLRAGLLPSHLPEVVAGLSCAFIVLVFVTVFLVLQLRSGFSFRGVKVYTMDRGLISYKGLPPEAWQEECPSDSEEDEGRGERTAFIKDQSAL
Test: furin cleavage Z-score vs untreated control; higher = more cleavage, active = 3.5 or more, inactive = 1 or less, 8 variable residues between constant flanks
Summary of the method: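 Furin-free reactions served as the baseline for the cleavage Z-score, which is the log read count lowess-adjusted and scaled by median absolute deviation. Counts came from released DNA, adapter-tagged by PCR and sequenced. Purified furin had cut 8-mer peptides fused to a cDNA oligonucleotide on magnetic beads during 7.5, 15 or 30 min at 1:10 enzyme:substrate.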
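Also: purified furin at 1:10 enzyme:substrate in 50 mM HEPES pH 7.5.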

Sequence | furin cleavage Z-score (7.5 min) | furin cleavage Z-score (15 min) | furin cleavage Z-score (30 min)
B1 | 5.12 (active) | 5.93 (active) | 5.05 (active)
B2 | -0.333 (inactive) | 0.0867 (inactive) | 1.14
B3 | -1.12 (inactive) | -0.885 (inactive) | 1.12
B4 | -0.827 (inactive) | -1.5 (inactive) | -0.39 (inactive)
B5 | 0.887 (inactive) | 1.32 | -0.0044 (inactive)
B6 | 4.07 (active) | 6.77 (active) | 7.8 (active)
B7 | -1.79 (inactive) | 0.00773 (inactive) | -0.313 (inactive)
B8 | -2.54 (inactive) | -0.301 (inactive) | -1.86 (inactive)
B9 | 0.577 (inactive) | -0.967 (inactive) | -0.703 (inactive)
B10 | 0.168 (inactive) | -0.433 (inactive) | -0.472 (inactive)
B11 | -1.81 (inactive) | -0.954 (inactive) | -0.18 (inactive)
B12 | 8.09 (active) | 8.14 (active) | 8.28 (active)
B13 | -1.86 (inactive) | 0.963 (inactive) | -0.511 (inactive)
B14 | -0.644 (inactive) | -0.755 (inactive) | 1.8
B15 | -0.269 (inactive) | -1.05 (inactive) | 1.09
B16 | 2.04 | 4.73 (active) | 4.95 (active)
